High-throughput results: PubChem BioAssay, Broad Institute
Tgondii IFNg – T. gondii growth inhibition under IFN-gamma; Toxoplasma gondii growth in IFN-gamma-treated host cells; hits give low values; 69,000 compounds, 3.8% hits; AID 1259416; activity change, negative = inhibition, % (concentration not given with the values); in the data active means activity change below about -70%, passing the limit was not always enough;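 further: host cells are HeLa cells infected with Toxoplasma gondii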
Large screens that a line does not name were inactive; ! = a repeat was not active. The entries come from a sample that favours hits as a whole.

Cc1ccc(S(=O)(=O)Nc2ccc(-c3nc4ccccc4[nH]3)cc2)cc1	Tgondii IFNg -81
CCCCc1ncc(CN2CCc3[nH]cnc3C2c2cccc(O)c2)[nH]1 (stereo not drawn)	none
CCOc1ccccc1-c1nc(Cc2nc(-c3ccc(OC)cc3)oc2C)no1	Tgondii IFNg -92.7
CCOc1ccccc1-c1ccc(C(=O)N2CCOCC2)o1	none
COc1cccc(-n2c(=O)c(C(=O)NCc3ccccc3F)c(O)c3cccnc32)c1	none
Cc1ccc(-c2nc(Cn3ccn4nc(-c5ccc(Cl)cc5)cc4c3=O)c(C)o2)cc1	none
COc1ccccc1CNC(=O)c1c(O)c2cccnc2n(-c2ccc(F)cc2)c1=O	Tgondii IFNg -74
Cn1c(CNC(=O)C2CCC2)nc2c1CN(C(=O)Nc1ccc(F)cc1)CC2	none
Cn1ccnc1CNC(=O)c1cc(-c2cccs2)on1	none
Cc1csc(C(Cc2cccs2)NC(=O)Cn2ccc(=O)[nH]c2=O)n1 (stereo not drawn)	none
COc1cccc(-c2nc(CSc3nc4c(=O)[nH]cnc4n3-c3ccccc3)c(C)o2)c1OC	none
CN(C)CCNC(=O)CC1CC2(CCN(C(=O)N3CCOCC3)CC2)c2ccccc21 (stereo not drawn)	none
COc1cc(NC(=O)Nc2ccc(-c3nc(-c4ccc(C)cc4)co3)cc2)cc(OC)c1OC	none
CCOc1cccc(-c2noc(-c3nnn(Cc4nc(-c5ccccc5)oc4C)c3C)n2)c1	none
Cc1ccc2nc(SCC(=O)Nc3ccc(F)cc3)c(C)cc2c1	none
CCS(=O)(=O)N1CCC2(CC1)CC(OC)CO2 (stereo not drawn)	Tgondii IFNg -84.8
CN(C)CC1COC2(CCCN(C(=O)Cc3cccnc3)C2)C1 (stereo not drawn)	none
Cc1ccc(S(=O)(=O)N2CCC3(CC2)Nc2cc(F)ccc2-n2cccc23)cc1C	none
CN(CCCc1ccccc1)C(=O)c1ccc(NC(=O)C2CCC2)cc1	none
COc1cc2c(cc1OC)C(Nc1ccc(I)cc1)=NC1(CCCC1)C2	Tgondii IFNg -98
COCCCNC(=O)Cn1ncc2c(N3CCN(c4ccccn4)CC3)ncnc21	none
Cc1oc(-c2ccccc2)nc1CN1C(=O)CSc2ccc(S(=O)(=O)N3CCCCCC3)cc21	Tgondii IFNg -95.2
FC(F)(F)c1cc(CO[C@H]2CCCN[C@H]2c2ccccc2)cc(C(F)(F)F)c1	Tgondii IFNg -81!
COC(=O)c1c(NCC(C)O)c2cc(F)ccc2[nH]c1=O (stereo not drawn)	none
Cc1cccc(-c2nnc(-c3nc(Nc4ccc(F)cc4)c4ccccc4n3)o2)c1	none
CC1(C)CC(=O)c2c(C(F)(F)F)nn(-c3ccc(C(N)=O)c(NC4CCC(OC(=O)CN)CC4)c3)c2C1 (stereo not drawn)	Tgondii IFNg -76.0
CN(C)c1nc(-c2ccccc2)nc(Nc2ccc(Cl)cc2Cl)c1C#N	none
O=C(NCCN1CCC(O)(c2ccc(F)cc2)CC1)c1c(F)cccc1F	none
Cc1cccc(-c2nnc(-c3nc(NCc4ccc(F)cc4)c4ccccc4n3)o2)c1	none
Cc1cc(C)c2c(c1)CC(C)(C)c1[nH]c(-c3ccc(Cl)cc3Cl)nc1-2	Tgondii IFNg -71
CN(C(=O)c1ccc(-n2cnnc2)cc1)C1CCCc2ccccc21 (stereo not drawn)	none
COc1ccc(-c2nc3c(s2)CN(C(=O)Nc2ccccc2OC)CC3)cc1	none
COC(=O)c1sc(C(C)(C)C)cc1NC(=O)Nc1cc(Cl)cc(Cl)c1	none
Cc1ccc(-n2c(SCc3nc(-c4ccccc4Cl)oc3C)nc3c(=O)[nH]cnc32)cc1	none
CCCc1ncc(-c2ccncc2)c(C2CCCCN2C(=O)c2c(OC)cccc2OC)n1 (stereo not drawn)	none
Cc1ccc(C(=O)N2CCC3(CCC(COCC4CC4)N3C)CC2)cc1 (stereo not drawn)	none
NCCCCCCNS(=O)(=O)c1cccc2ccccc12	none
CC1CCN(S(=O)(=O)c2ccc3c(ccc(=O)n3CC(=O)NCCc3ccccc3)c2)CC1	none
Cc1nc(CN(C)Cc2cc(-c3ccccc3)no2)co1	none
CC(=O)c1ccc(N2CCC(C)CC2)c(F)c1	none
COC(=O)c1c(NCCc2cccs2)c2ccc(F)cc2[nH]c1=O	none
CCc1cccc(C)c1NC(=O)Cn1ncc2c(N3CCN(c4ccccc4)CC3)ncnc21	none
Cn1ccnc1C(=O)N1CCCC2(CCC(=O)N2)C1 (stereo not drawn)	none
CSc1sc(C2=NNC(O)(C(F)(F)F)C2)c2c1C(=O)CCC2(C)C (stereo not drawn)	Tgondii IFNg -96.3
CCN1CCC[C@H]1CNc1nc(-c2ccccn2)nc2c1CCN(C(C)=O)C2	none
O=C(O)CN1CCOCC2(C1)CN(c1ccoc1)C(=O)CO2 (stereo not drawn)	none
COc1ccc2[nH]cc(C(=O)CCl)c2c1	none
CC(CCc1ccc(O)cc1)NC1CCN(S(C)(=O)=O)CC1 (stereo not drawn)	none
Cc1ccc(-c2ccc(-c3ccn[nH]3)cc2)c(N)n1	Tgondii IFNg -81
CC1(C)Cc2ccccc2CN1C(=O)c1cn(CC2CCCNC2)nn1 (stereo not drawn)	none
CN(C)S(=O)(=O)c1ccc2c(c1)cc(C(=O)NC1CCCCCC1)n2Cc1ccncc1	none
O=C(NCc1ccc(N2CCCC2=O)cc1)c1cccc(Cl)c1	none
Cc1ccccc1-c1nc2cnccn2c1NCCC(=O)N1CCSCC1	none
COc1ccc(S(=O)(=O)NCCc2sc(-c3ccc(F)cc3)nc2C)cc1OC	none
CN1C(=O)c2cc(NC(=O)c3ccc4c(c3)OCO4)ccc2OC[C@H]2O[C@H](CC(=O)O)CC[C@@H]21	none
O=C(c1cc2cccnc2n(Cc2ccccc2)c1=O)N1CCc2ccccc2C1	none
OC(CN1CCN(c2ncccn2)CC1)c1ccc(F)cc1 (stereo not drawn)	none
COc1cc(NC(=O)c2c(C)oc3c2C(=O)CCC3)ccc1NC(=O)CC(C)C	none
Cc1oc(-c2ccc(NC(=O)Cc3ccccc3F)cc2)nc1Cn1cccn1	none
CC[C@H](C)[C@H]1O[C@]2(CC[C@@H]1C)C[C@@H]1C[C@@H](C/C=C(\C)[C@@H](O[C@H]3C[C@H](OC)[C@@H](O[C@H]4C[C@H](OC)[C@@H](O)[C@H](C)O4)[C@H](C)O3)[C@@H](C)/C=C/C=C3\CO[C@@H]4[C@H](O)C(C)=C[C@@H](C(=O)O1)[C@]34O)O2	Tgondii IFNg -87!
Cc1oc(-c2ccc(C(=O)NCCc3ccc(Cl)cc3)cc2)nc1CN1CCc2ccccc21	none
CCc1ccccc1NC(=O)c1nnn(Cc2nc(-c3ccccc3)oc2C)c1C	none
Cc1oc(C2CCN(C(=O)Cc3ccccc3Cl)CC2)nc1C(=O)N1CCOCC1	none
Cc1oc(-c2ccccc2)nc1Cn1nnc(-c2nc(-c3ccc(OC(C)C)cc3)no2)c1C	Tgondii IFNg -79.9
COc1ccccc1NC(=O)c1cccc(-c2cc3ccccc3oc2=O)c1	none
Cc1cc(Nc2cnccn2)nc(C2CCCN(CCO)C2)n1 (stereo not drawn)	none
CC(C)c1ocnc1C(=O)N1CCc2onc(-c3ccc(F)c(F)c3)c2C1	none
CNC(=O)C(C)N(C)Cc1nc2ccccc2n1CC(C)C (stereo not drawn)	none
Cc1cccc(NCc2c(C#N)c3ccccc3n2C)c1	none
COc1ccc(Cl)cc1C(=O)Nc1ccc(-c2nc(Cn3cc(C)cn3)c(C)o2)cc1	none
C=CCNC(=O)c1ccc(-c2cccc([N+](=O)[O-])c2)o1	none
COc1ccc(CNC2=NCCNC23CCN(S(=O)(=O)c2ccc(C)cc2C)CC3)cc1	none
Cc1ccc(OC2(C(=O)NCc3cccc(C)c3C)CCNCC2)cc1	none
OCCN1CCN(CCCN2c3ccccc3Sc3ccc(Cl)cc32)CC1	Tgondii IFNg -99.6!
COC(=O)Nc1ccc(S(=O)(=O)Oc2ccc(C)cc2-n2nc3ccccc3n2)cc1	none
CCc1ccc(S(=O)(=O)Nc2ccc3c(c2)CCC(=O)N3CC(C)C)cc1	Tgondii IFNg -90.4
